# High-throughput results from PubChem.
# GAA850 FXN act – frataxin GAA850 promoter activation | HEK293 lucGAA850 FXN promoter luciferase reporter, 24 h; percent of 10 µM SAHA response | activation, % at 6 µM | actives 0.56% (n = 360,000) | AID 540364;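 active = activation above the average of all compounds screened plus 3 SD, cutoff fixed separately per campaign, cut at about 7.5% in these data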;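 note: 0% = DMSO wells and 100% = 10 µM SAHA wells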
# SMARCA2 act – activators of SMARCA2 function; MG213 cells, MMTV-luciferase reporter, dexamethasone, overnight; activation, % at 9.1 µM; actives 1% (n = 370,000); AID 652017; in the data active = activation above about 7.8%;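 note: 0% = vehicle wells and 100% = reference activator wells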
# FAS-TE inh – blocks the thioesterase domain of human fatty acid synthase. P49327. recombinant FAS-TE, OMFH fluorogenic substrate, fluorescence endpoint. inhibition, % at 15 µM. actives 0.67% (n = 360,000);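 active = compounds whose normalised, plate-corrected inhibition of enzyme fluorescence in the single-dose primary screen is 50% or more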;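 note: 0% = DMSO with enzyme and 100% = substrate without enzyme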
# proKLK7 act – proKLK7 (human) activation, primary screen. P49862. purified proKLK7, EDANS-DABCYL substrate fluorescence; 100% is mature enzyme control, 0% vehicle. activation, % at 7 µM. actives 0.9% (n = 370,000). AID 652039;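 active = activation above the mean of all tested compounds plus 3 SD, computed per campaign excluding outliers beyond control limits, cut at about 13% in these data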
# Target sequence (P49862 whole entry, looked up): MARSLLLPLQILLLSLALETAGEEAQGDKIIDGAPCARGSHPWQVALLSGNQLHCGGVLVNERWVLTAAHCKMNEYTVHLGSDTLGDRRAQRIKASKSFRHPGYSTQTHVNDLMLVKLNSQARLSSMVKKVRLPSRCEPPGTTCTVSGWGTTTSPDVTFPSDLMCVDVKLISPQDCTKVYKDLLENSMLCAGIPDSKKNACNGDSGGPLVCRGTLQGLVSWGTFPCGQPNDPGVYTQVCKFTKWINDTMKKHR
# GAA30 counter – GAA30 FXN promoter activation counter-screen. AID 588350. shares compounds with GAA850 FXN act. actives 66% (n = 1,900). activation, % at 6 µM. HEK293 lucGAA30 FXN promoter luciferase, 24 h; DMSO = 0%, 5 µM ipriflavone = 100%;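 active = mean activation above the mean of solvent-only control wells plus 3 SD, cut at about 22% in these data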;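 note: counterscreen of GAA850 promoter hits where activity marks nonselective or luminescence artifacts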
# FXN GAA850 conf – confirmation of GAA850 frataxin (FXN) promoter activators. activation, % at 6 µM. actives 86% (n = 1,900). shares compounds with GAA850 FXN act. HEK293 lucGAA850 FXN promoter luciferase reporter, 24 h; 100% = activation by SAHA;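 active = mean activation above a set limit taken from the primary screen, cut at about 8% in these data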;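 note: 0% = DMSO wells and 100% = 10 µM SAHA wells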
# Active calls of the source: *; . = no result given. Sampled rows, rich in hits. Any-hit rate of the full collection: about 2.9%.
SMILES,GAA850 FXN act,SMARCA2 act,FAS-TE inh,proKLK7 act,GAA30 counter,FXN GAA850 conf
Cc1nc([N+](=O)[O-])c(Br)n1CC(=O)c1ccc2ccccc2c1,24*,-6,4,0,328*,118*
CCCCNc1c(-c2cc3ccccc3o2)nc2nc(C)cc(C)n12,.,0,0,-4,.,.
CC[C@]12c3[nH]c4cc(CCC(=O)N(C)C)ccc4c3CCN1C(=O)[C@@H](CC(=O)NCCCN(C)C)C[C@@H]2C(=O)N1CCN(C(=O)C2CC2)CC1,0,-5,-11,0,.,.
Cc1cccc(N2C(=O)N3[C@H](c4ccc(Br)cc4)[C@@H]4C(=O)N(C(C)(C)C)C(=O)[C@@H]4[C@]3(C)C2=O)c1,14*,1,13,1,28*,16*
O=C1C=CC(=O)N1c1ccccc1N1C(=O)C=CC1=O,8.7*,6,-3,0,-117,-35
O=C(Nc1ccccc1)c1cc([N+](=O)[O-])ccc1N1CCCCC1,2,-3,47,1,.,.
NC(=O)C1CC(=O)N(c2ccc(OCc3ccc(Cl)cc3)cc2)C1 (stereo unspecified),8.3*,3,-2,0,74*,25*
CN1CCN(NC(=O)c2cccc(S(=O)(=O)N3CCCCCC3)c2)CC1,1,-2,-4,0,.,.
Cc1ccc2c(c1)cc(C(=O)N1CCN(c3ccccn3)CC1)n2C,1,-2,3,0,.,.
COc1ccc(-c2ccc(=O)n(Cc3c(F)cccc3Cl)n2)cc1,8.0*,1,17,-9,43*,22*
COc1cc(C)c(C(=O)CC(=O)c2c(C)cc(OC)cc2C)c(C)c1,-2,-4,13,0,.,.
Cc1nn(-c2ccccc2)c(Cl)c1/C=N/NC(=O)OC(C)(C)C,-3,3,5,0,.,.
NC(=O)c1c(NC(=O)c2ccccc2)sc2c1CCc1ccccc1-2,7.7*,6,-6,1,95*,35*
CSc1oc(-c2ccccc2)nc1S(=O)(=O)c1ccc(C)cc1,-1,-2,39,0,.,.
Oc1ccc(-c2csc(-c3ccccc3)n2)cc1O,8.8*,-2,0,-1,41*,34*
N#C/C(=C\c1ccc(N2CCOCC2)o1)c1ccccc1,12*,6,-2,0,139*,45*
O=C(/C=N\O)NCCCNCc1ccccc1,21*,2,-11,0,26*,9.0*
CC(=O)N1CCC(=NNC(=O)c2cccs2)CC1,8.7*,6,-6,0,11,1
Cc1cc(C)nc(N2N=C(C(C)(C)C)CC2=O)n1,16*,-3,-2,0,21,8.0*
O=C(CSc1ncn(-c2ccccc2)n1)N1CCN(c2ccccc2)CC1,0,-1,1,0,.,.
CN(C)c1ccc(CNn2cnnc2SCC(=O)NC(C)(C)C)cc1,-2,-3,-5,0,.,.
Cc1oc(=O)c(NC(=O)c2ccccc2)cc1C(=O)c1ccccc1,8.2*,7,7,0,100*,29*
O=C(NN=C1C2CC3CC(C2)CC1C3)c1cccs1,8.8*,3,-7,0,24*,11*
CCN(CC)CCCNC(=O)c1cc2nc3c(c(C(F)(F)F)n2n1)CCc1ccccc1-3,2,2,-8,4,.,.
O=C(Cc1ccccc1)Nc1cccc(N2C(=O)C=CC2=O)c1,9.0*,4,5,-1,3,7
SMILES,GAA850 FXN act,SMARCA2 act,FAS-TE inh,proKLK7 act,GAA30 counter,FXN GAA850 conf
O=C(COC(=O)c1ccc([N+](=O)[O-])cc1)NC1CCCC1,3,2,7,0,.,.
C=CCn1c(SCCN2C(=O)c3ccccc3C2=O)nc2scc(-c3ccc(F)cc3)c2c1=O,2,-4,-8,-1,.,.
Cn1cnnc1SCC(=O)Nc1ccc(Cl)cn1,0,-5,-3,0,.,.
Nc1cc(-c2ccc(Cl)cc2)nn1S(=O)(=O)c1ccccc1,0,-6,6,0,.,.
O=C(NCCCN1CCOCC1)c1cc(-c2ccccc2)on1,17*,-4,-3,0,101*,56*
Cn1c(=O)oc2cc(S(=O)(=O)N3CCC(C(=O)NCc4ccc(F)cc4)CC3)ccc21,11*,1,-1,0,14,6
CC(=O)Oc1ccc2c(c1)O/C(=C\c1ccncc1)C2=O,1,.,-8,.,.,.
O=S(=O)(CCN1CCN(C(c2ccccc2)c2ccccc2)CC1)C(F)(F)F,7.8*,-2,7,0,37*,16*
Cn1c(=O)c(/C=C/c2ccccc2)nc2ccccc21,8.1*,5,19,-3,127*,50*
c1ccc(-c2cc3nccc(-c4ccccn4)n3n2)cc1,8.0*,4,10,1,106*,29*
CCCCN1C(Nc2ccccc2)=NC[C@@H]1C,0,2,-8,-1,.,.
O=C(CCN1N=C(c2ccccc2)CCC1=O)NCCCN1CCOCC1,2,0,-6,0,.,.
c1cncc(-c2nc3ccccc3s2)c1,7.7*,3,-2,1,86*,28*
CCNc1nc(N)nc(Oc2ccc(OCCOc3ccc(Cl)cc3Cl)nn2)n1,13*,1,3,0,16,8.6*
Cc1ccnc(NC(=O)CCC(=O)N(CC(=O)NCc2ccccc2)Cc2cccs2)c1,-1,-2,3,1,.,.
[O-][N+]1=c2ccc(Nc3ccccc3)cc2=NC12CCCCC2,10*,-7,-6,1,46*,70*
O=c1[nH]c(CCl)nc2cc(-c3ccc(F)cc3)sc12,3,3,1,0,.,.
O=C1COc2ccc(C(=O)CCl)cc2N1,9.8*,0,-4,0,202*,-13
CC(=O)Nc1cccc(-c2csc(Nc3ncccn3)n2)c1,.,2,.,0,.,.
CCOP(=O)(OCC)C(Nc1cccc([N+](=O)[O-])c1)c1ccc(N(C)C)cc1 (stereo unspecified),-1,-3,8,1,.,.
Cc1cc(/C=C2\NC(=S)N(C)C2=O)ccc1N1CCCC1,7.6*,-1,-22,0,107*,50*
